Several values for one entry are separate records, joined by “and”; a condition that tells them apart may be missing. Identical values can stand only once. About 2,000 (36%) of roughly 5,500 compounds were called active. Roughly 18% stayed inconclusive and do not appear here. No stated cut-off is given here; in the data, active means normalized growth mostly below about 0.91 (no sharp cut-off); inconclusive means no clear call, values can overlap the other calls; inactive means mostly above about 0.92. This is one part of the list.
Assay: chemical genetic growth profiling, strain panel (AID 1159580);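 further: tested at 20 µM; growth read once vehicle control cultures reached saturation at 30 °C; 1 = growth at the plate median or of vehicle wells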
Details: S. cerevisiae deletion strains, growth OD

Measured: normalized growth

CCCCOc1cc(C(=O)NCCN(CC)CC)c2ccccc2n1
inactive: locus YAL021C, strain ccr4, stronger effect = lower value 0.956 | locus YAL026C, strain drs2, stronger effect = lower value 0.986 | locus YAL030W, strain snc1, stronger effect = lower value 0.972 | locus YBL061C, strain skt5, stronger effect = lower value 0.97 | locus YBR009C, strain hhf1, stronger effect = lower value 0.97 | locus YBR021W, strain FUR4, stronger effect = lower value 1.02 | locus YBR023C, strain chs3, stronger effect = lower value 0.977 | locus YBR171W, strain sec66, stronger effect = lower value 0.947 | locus YBR229C, strain ROT2, stronger effect = lower value 1.01 | locus YBR231C, strain swc5, stronger effect = lower value 0.959 | locus YBR279W, strain paf1, stronger effect = lower value 0.998 | locus YCL011C, strain gbp2, stronger effect = lower value 0.987 | locus YCL016C, strain dcc1, stronger effect = lower value 1.01 | locus YCL029C, strain bik1, stronger effect = lower value 1.01 | locus YCL061C, strain MRC1, stronger effect = lower value 0.967 | locus YCL069W, strain vba3, stronger effect = lower value 0.984 | locus YCR088W, strain abp1, stronger effect = lower value 0.954 | locus YDL005C, strain med2, stronger effect = lower value 0.972 | locus YDL035C, strain GPR1, stronger effect = lower value 1.03 | locus YDL040C, strain nat1, stronger effect = lower value 0.96 | locus YDL074C, strain BRE1, stronger effect = lower value 1 | locus YDL101C, strain DUN1, stronger effect = lower value 1 | locus YDL134C, strain PPH21, stronger effect = lower value 1.03 | locus YDL185W, strain tfp1, stronger effect = lower value 1.01 | locus YDL192W, strain arf1, stronger effect = lower value 1 | locus YDR001C, strain nth1, stronger effect = lower value 0.933 | locus YDR069C, strain doa4, stronger effect = lower value 0.932 | locus YDR101C, strain arx1, stronger effect = lower value 1.01 | locus YDR137W, strain rgp1, stronger effect = lower value 1.02 | locus YDR159W, strain sac3, stronger effect = lower value 0.973 | locus YDR162C, strain NBP2, stronger effect = lower value 1.01 | locus YDR195W, strain ref2 0.932 | locus YDR297W, strain sur2, stronger effect = lower value 0.966 | locus YDR318W, strain mcm21, stronger effect = lower value 0.984 | locus YDR334W, strain swr1, stronger effect = lower value 0.925 | locus YDR335W, strain msn5, stronger effect = lower value 0.942 | locus YDR388W, stronger effect = lower value 0.995 | locus YDR392W, strain spt3, stronger effect = lower value 1.05 | locus YDR502C, strain sam2, stronger effect = lower value 0.996 | locus YEL003W, strain gim4, stronger effect = lower value 0.959 | locus YEL037C, strain rad23, stronger effect = lower value 0.968 | locus YEL061C, strain CIN8 (second series), stronger effect = lower value 0.941 | locus YEL061C, strain CIN8, stronger effect = lower value 1 | locus YER015W, strain faa2, stronger effect = lower value 0.973 | locus YER016W, strain bim1, stronger effect = lower value 1.01 | locus YER110C, stronger effect = lower value 1 | locus YER111C, strain swi4, stronger effect = lower value 0.966 | locus YER155C, strain BEM2 (second series), stronger effect = lower value 0.886 | locus YER155C, strain BEM2, stronger effect = lower value 0.998 | locus YER167W, strain BCK2, stronger effect = lower value 1 | locus YFR010W, strain ubp6, stronger effect = lower value 0.94 | locus YGL078C, strain dbp3, stronger effect = lower value 0.995 | locus YGL086W, strain mad1, stronger effect = lower value 0.992 | locus YGL167C, strain pmr1, stronger effect = lower value 0.939 | locus YGL173C, strain kem1, stronger effect = lower value 0.966 | locus YGL227W, strain vid30, stronger effect = lower value 0.956 | locus YGL240W, strain doc1, stronger effect = lower value 0.92 | locus YGL248W, strain PDE1, stronger effect = lower value 0.999 | locus YGL253W, strain hxk2, stronger effect = lower value 0.995 | locus YGR078C, strain PAC10, stronger effect = lower value 1 | locus YGR135W, strain pre9, stronger effect = lower value 0.977 | locus YGR252W, strain gcn5, stronger effect = lower value 0.914 | locus YHR013C, strain ard1, stronger effect = lower value 1.01 | locus YHR027C, strain rpn1, stronger effect = lower value 0.973 | locus YHR030C, strain SLT2, stronger effect = lower value 1.01 and 1.04 | locus YHR079C, strain IRE1 (second series), stronger effect = lower value 0.982 | locus YHR079C, strain IRE1, stronger effect = lower value 1.02 | locus YHR094C, strain hxt1, stronger effect = lower value 0.991 | locus YHR129C, strain ARP1, stronger effect = lower value 1.01 | locus YHR142W, strain chs7, stronger effect = lower value 0.974 | locus YHR200W, strain rpn10, stronger effect = lower value 0.998 | locus YIL066C, strain RNR3, stronger effect = lower value 1.01 | locus YIL073C, strain SPO22, stronger effect = lower value 1.03 | locus YIL125W, strain kgd1, stronger effect = lower value 0.997 | locus YIR030C, strain dcg1, stronger effect = lower value 0.993 | locus YJL092W, strain hpr5, stronger effect = lower value 0.979 | locus YJL095W, strain BCK1 (second series), stronger effect = lower value 0.966 | locus YJL095W, strain BCK1, stronger effect = lower value 0.988 and 1.04 | locus YJL115W, strain asf1, stronger effect = lower value 0.94 | locus YJL129C, strain trk1, stronger effect = lower value 0.939 | locus YJL134W, strain LCB3, stronger effect = lower value 1 | locus YJL154C, strain vps35, stronger effect = lower value 0.942 | locus YJL164C, strain tpk1, stronger effect = lower value 1 | locus YJL166W, strain qcr8, stronger effect = lower value 0.937 | locus YJL168C, strain set2, stronger effect = lower value 0.997 | locus YJL187C, strain SWE1 (second series), stronger effect = lower value 0.999 | locus YJR043C, strain POL32, stronger effect = lower value 1.02 | locus YJR066W, strain TOR1, stronger effect = lower value 0.968
